Experiment [1] in a line: CCTE_Deisenroth_5AR_NBTE_donor: CCTE's 5alpha-reductase NanoBRET Target Engagement Assay […], Deisenroth Lab (AID 2284319; active = hit-call score of the fitted dose curve at least 0.9, where 1 is the maximum; inactive = score below 0.9). The following applies: actives raise or lower the signal. In outline:
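SRD5A2-NanoLuc, HEK293T, 20 h expression. Chemical 10 nM - 29.9 uM, 8 conc, duplicate; 3 h preincubation + 2 h testosterone tracer. Nano-Glo substrate plus extracellular NanoLuc inhibitor; donor lum 460 nm. DMSO baseline, bidirectional fit.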
For orientation: Bioluminescence resonance energy transfer reports proximity on the nanometre scale.

Experiment [2] in a line: IUF_NPC2-5_cytotoxicity_72hr: Cytotoxicity Assessment at 72 hours in the Leibniz Research Institute for Environmental Medicine (IUF) Neural Progenitor Cell Migration and Differentiation Assay for Cytotoxicity (NPC2-5) (AID 2284306).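 Note: LDH release into supernatant measured by resorufin fluorescence marking membrane damage.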 In outline: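 Primary human neural progenitor spheres migrate and differentiate on laminin. Compound is present from the start of differentiation, with DMSO kept at or below 0.1%. At 72 h, supernatant LDH is quantified fluorometrically, with values fitted in the positive direction.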

The nature of experiment [3]: IUF_NPC2-5_cytotoxicity_120hr: Cytotoxicity Assessment at 120 hours in the Leibniz Research Institute for Environmental Medicine (IUF) Neural Progenitor Cell Migration and Differentiation Assay (NPC2-5) (AID 2284307). In outline: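 Membrane-integrity loss measured as LDH activity in medium supernatant via resazurin-to-resorufin fluorescence after 120 h exposure. hNPC spheres from GW 16-19 fetal cortex differentiated on poly-D-lysine/laminin, 37C, medium half-refreshed day 3; seven concentrations, DMSO max 0.1%.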

Experiment [4] is described as follows: IUF_NPC2-5_cell_number_120hr: Cell Number Assessment at 120 hours in the Leibniz Research Institute for Environmental Medicine (IUF) Neural Progenitor Cell Migration and Differentiation Assay (NPC2-5) (AID 2284308; active = hit-call score of the fitted dose curve at least 0.9, where 1 is the maximum; inactive = score below 0.9;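 note: count of Hoechst-stained nuclei in migration zone around plated human neural progenitor spheres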). The method in brief: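 Counting of all Hoechst-stained nuclei in the migration area at 120 h, versus DMSO control. Primary hNPC spheres differentiated on poly-D-lysine/laminin in N2 medium at 37C, dosed from day 0 (7 concentrations, DMSO ≤0.1%), half-refed day 3.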

Experiment [5] is described as follows: IUF_NPC2-5_viability_120hr: Viability Assessment at 120 hours in the Leibniz Research Institute for Environmental Medicine (IUF) Neural Progenitor Cell Migration and Differentiation Assay (NPC2-5) (AID 2284312; active = hit-call score of the fitted dose curve at least 0.9, where 1 is the maximum; inactive = score below 0.9). In outline: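 Human fetal (GW 16-19) neural progenitor spheres of 0.3 mm were plated on poly-D-lysine/laminin in N2 differentiation medium and exposed from day 0 for 120 h, with half-medium refresh at day 3. Viability was read as alamar blue resazurin-to-resorufin fluorescence against DMSO.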

Experiment [6] is described as follows: CCTE_Mundy_HCI_iCellGluta_NOG_NeuriteLength: CCTE's Neurite Outgrowth Assay in iCellGluta cells for Neurite Length, Mundy Lab (AID 2284318). The method in brief:
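Automated high-content imaging of betaIII-tubulin (Alexa Fluor-488) and Hoechst-stained cells gave neurite length, normalized to the DMSO baseline.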

The next experiment deals with IYD (gene 389434). Put plainly: CCTE_GLTED_hIYD: CCTE's human Iodotyrosine Deiodinase (xIYD) Inhibition Assay, Great Lakes Toxicology and Ecology Division (GLTED) Lab (AID 2284317).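 Note: cell-free human IYD enzyme made in baculovirus insect cells; iodide freed from monoiodotyrosine measured by cerium arsenite color change at 420 nm.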 The method in brief:
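In the IYD assay, iodide released from MIT by insect-cell-expressed human enzyme was quantified after 3 h via Sandell-Kolthoff rate at 420 nm, with plate-wise normalization to MNT and solvent controls.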

Experiment [7] can be described thus: IUF_NPC4_neurite_area_120hr: Leibniz Research Institute for Environmental Medicine (IUF) 120-hour Neuronal Morphology Assay for Neurite Area (NPC4) (AID 2284305). In outline:
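Endpoint at 120 h: automated imaging of TUBB3/Hoechst-stained differentiating human neural progenitor spheres, neurite area per neuron from skeletonization. DMSO solvent control, not above 0.1%, set the baseline; medium was half-replaced on day 3.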

Results filed as inconclusive are left out. The source holds several records for some structures; these can differ, active in one and inactive in another. Activity calls are given as the source filed them. Rule for the calls, unless noted: active = hit-call score of the fitted dose curve at least 0.9, where 1 is the maximum; inconclusive = response in the unintended direction; inactive = score below 0.9.

Turning to `Cc1ccc(N=CN(C)C=Nc2ccc(C)cc2C)c(C)c1`, in experiment [1], the outcome was inactive.

Regarding `CCSC(=O)N1CCCCCC1`, the compound was called inactive in experiment [2], in experiment [3], in experiment [4], in experiment [5] and in experiment [6].

Take `CS(=O)(=O)c1ccc(C(=O)C2C(=O)CCCC2=O)c([N+](=O)[O-])c1`: the call in experiment [2], in experiment [3], in experiment [4], in experiment [5] and in experiment [6] was inactive.

As for `CCN(CC)C(=O)C(C)Oc1cccc2ccccc12` (centres undefined), the compound was classed as inactive in the experiment with IYD (gene 389434).

For `O=C(Nc1ccccc1-c1ccc(Cl)cc1)c1cccnc1Cl`, the call in experiment [7], in experiment [2], in experiment [3], in experiment [4], in experiment [5] and in experiment [6] was inactive. Besides, the AC50 (usually the midpoint of the concentration-response curve, whichever way the signal moves) in experiment [6] was 23.7 µM (active).

Turning to `CCC(C)n1c(=O)[nH]c(C)c(Br)c1=O` (centres undefined), the outcome in the experiment on IYD (gene 389434) was inactive.

`C=C(C)CN(CC)c1c([N+](=O)[O-])cc(C(F)(F)F)cc1[N+](=O)[O-]`: the call in experiment [7], in experiment [3], in experiment [4] and in experiment [5] was inactive. Moreover, the AC50 in experiment [6] was 22.1 µM (active).

For `Cc1c(COC(=O)[C@@H]2[C@H](/C=C(\Cl)C(F)(F)F)C2(C)C)cccc1-c1ccccc1`, the compound was classed as inactive in experiment [7], in experiment [2], in experiment [3], in experiment [4] and in experiment [5]. Further, the AC50 in experiment [6] is 10.8 µM (active).

As to `CC(C)(C)C(=O)C(Oc1ccc(Cl)cc1)n1cncn1` (centres undefined), the compound was called inactive in experiment [2], in experiment [3], in experiment [4], in experiment [5] and in experiment [6].

As to `CN/C(=N\[N+](=O)[O-])NCc1cnc(Cl)s1`, the AC50 in experiment [7] was 10 µM (active). Moreover, the compound was called inactive in experiment [2], in experiment [3], in experiment [4], in experiment [5] and in experiment [6].

As for `CS(=O)(=O)c1cc(C(F)(F)F)ccc1C(=O)c1cnoc1C1CC1`, the compound was classed as inactive in experiment [7], in experiment [2], in experiment [3], in experiment [4], in experiment [5] and in experiment [6].

As for `CO/N=C(/C1=NOCCO1)c1ccccc1Oc1ncnc(Oc2ccccc2Cl)c1F`, the compound was classed as inactive in experiment [7], in experiment [2], in experiment [3], in experiment [4] and in experiment [5]. For the same compound, in experiment [6], the AC50 is 9.92 µM (active).

(Values after PubChem BioAssay (EPA / NIEHS).)
